Shown are actives, neighbours in structure and some others; about 21% of the full set was active somewhere.
TDP1 cell noCPT – qHTS for Inhibitors of human tyrosyl-DNA phosphodiesterase 1 (TDP1): qHTS in cells in absence of CPT | DT40 Tdp1-/- hTDP1 cells, no CPT, ATP luminescence, 48 h | Potency, µM (top dose mostly 46.2 µM), for inactives: top-dose activity change, negative = growth inhibition, most hits filed as inhibitors | 420,000 tested, 15% active; note: potency is the fitted concentration of half-maximal effect; % is set by controls: 0 for no effect and ±100 for the full control effect; nearly all actives have a fitted effect of over 55% in size
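Chicken DT40 Tdp1-/- cells stably complemented with human TDP1 were seeded at 400 cells/well with DMSO in place of 20 nM camptothecin. After compound pinning, cells grew at least 48 hr at 37 °C; viability read by CellTiter-Glo luminescence.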
DRD3 antagonist – blocks the human D3 dopamine receptor; P35462; max response, negative = inhibition, %; 360,000 tested, 2.5% active; D3R cells, DiscoveRx beta-arrestin luminescence, antagonist mode; stronger effect = lower value; AID 652054; in the data active = max response below about -50%; inconclusive = no clear call, values can overlap the other calls; note: % is set by controls: 0 for no effect and ±100 for the full control effect
Target sequence (P35462 whole entry, looked up): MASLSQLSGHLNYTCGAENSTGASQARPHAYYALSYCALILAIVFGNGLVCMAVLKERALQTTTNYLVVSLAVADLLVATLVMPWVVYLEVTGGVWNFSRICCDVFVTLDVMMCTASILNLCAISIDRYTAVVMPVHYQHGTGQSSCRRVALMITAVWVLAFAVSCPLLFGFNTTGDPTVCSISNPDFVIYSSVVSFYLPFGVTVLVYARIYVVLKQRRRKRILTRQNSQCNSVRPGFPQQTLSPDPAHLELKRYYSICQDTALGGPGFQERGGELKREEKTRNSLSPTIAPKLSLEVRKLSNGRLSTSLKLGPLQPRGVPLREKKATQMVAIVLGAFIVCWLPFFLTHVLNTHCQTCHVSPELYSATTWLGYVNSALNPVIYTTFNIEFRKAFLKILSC
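Cells plated overnight at 1500 cells/well, then exposed to library compounds with dopamine controls for 90 minutes at 37 degrees C. DiscoveRx reagent added for 30–60 minutes at room temperature; luminescence read, quantitative HTS format.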
IL-1B inflam inh – blocks inflammasome-driven IL-1 beta release; THP-1 LPS/ATP IL-1B secretion, AlphaLISA, 16 h; stronger effect = lower value; activity change, % at 57.5 µM; 360,000 tested, 4.7% active; in the data active = activity change below about -50%; inconclusive = mostly about -30% to -49%; note: % is set by controls: 0 for no effect and ±100 for the full control effect
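Secreted IL-1B measured by AlphaLISA bead assay after 16 h compound exposure of THP-1 cells; compounds (final up to 57.5 uM) added 1 h before LPS (250 ng/mL) and ATP (1.25 mM) stimulation; lower signal means less secretion.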
ClpP mod – qHTS Assay for Activators of ClpP | ATP-dependent Clp protease proteolytic subunit (Bacillus subtilis (strain 168)), P80244 | purified B. subtilis ClpP, FRET peptide cleavage, 20 min | Potency, µM (top dose mostly 57.5 µM), without a hit: at the top dose activity change, negative = active | 340,000 tested, 1.9% active | AID 651965, 2013; active = well fitted falling curve with a large enough effect; inconclusive = small, poorly fitted or top-dose-only effect; inactive = no such curve, though single readings can be large or run the other way; note: potency is the fitted concentration of half-maximal effect; the source files actives as falling curves though it sought activators and does not explain the sign; nearly all actives have a fitted effect of over 65% in size
Target sequence (P80244 whole entry, looked up): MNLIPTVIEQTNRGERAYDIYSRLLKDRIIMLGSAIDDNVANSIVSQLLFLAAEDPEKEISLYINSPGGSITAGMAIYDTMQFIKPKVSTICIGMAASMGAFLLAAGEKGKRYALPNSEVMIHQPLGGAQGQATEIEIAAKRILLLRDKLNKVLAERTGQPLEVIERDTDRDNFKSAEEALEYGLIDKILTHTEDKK
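FRET quenching reversal measured ClpP activation: 10 microg/mL B. subtilis ClpP at pH 8 with the FRET-FV decapeptide, read at 430 nm after 320 nm excitation. The 20-min minus 0-min signal was scaled between DMSO/no-enzyme wells and ADEP (5.8 microM final).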
TDP1 cell CPT – growth inhibition of DT40 Tdp1-/-;hTDP1 cells with camptothecin (screen for TDP1 inhibitors) | chicken DT40 Tdp1-/-;hTDP1 cells + 20 nM CPT, ATP luminescence, 48 h | Potency, µM (top dose mostly 46.2 µM), without a hit: at the top dose activity change, negative = growth inhibition, most hits filed as inhibitors | 420,000 tested, 12% active; note: potency is the fitted concentration of half-maximal effect; % is set by controls: 0 for no effect and ±100 for the full control effect; nearly all actives have a fitted effect of over 55% in size
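Chicken DT40 Tdp1-/- cells stably complemented with human TDP1 were seeded at 400 cells/well in medium containing 20 nM camptothecin, exposed to pin-transferred compounds, and grown at 37 °C for at least 48 hr. Viability was read as ATP luminescence.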
DRD3 agonist – agonists of human D3 dopamine receptor; P35462; D3R DiscoveRx beta-arrestin cells, luminescence, 90 min; max activation, %; 410,000 tested, 0.58% active; AID 652048; in the data active = max activation above about 30%; note: 0% is about no effect
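Cells at 1500/well, incubated overnight, then treated with pinned compounds (dopamine as control) for 90 min at 37 degrees C. DiscoveRx reagent added for 30 - 60 minutes at room temperature; luminescence read.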
An asterisk follows results filed as active; ! = not active in a repeat; [ ] = remark or other dose. Unless noted, calls come from the whole dose curve; as a rule, active = well fitted inhibition curve with a large enough effect; inconclusive = small, poorly fitted or top-dose-only effect; inactive = flat fitted curve, though single readings scatter.

What do the screens show for `CCC(=NCc1ccc2c(c1)OCO2)c1c(O)n(C)c(=O)n(C)c1=O`?
TDP1 cell noCPT: 20.6µM*; DRD3 antagonist: inconclusive; IL-1B inflam inh: -25.8; ClpP mod: -1.8%; TDP1 cell CPT: inconclusive; DRD3 agonist: -0.7

Results for CCn1c(=N)n(Cc2ccccc2F)c2ccccc21 ?
TDP1 cell noCPT: -22.6%; DRD3 antagonist: 15.7; IL-1B inflam inh: inconclusive; ClpP mod: -1.7%; TDP1 cell CPT: inconclusive; DRD3 agonist: -1.3

Results for COc1cc2c(cc1OC)-c1c(OC)c(OC)cc3c1C(C2)N(C)CC3 (stereo unspecified) ?
TDP1 cell noCPT: inconclusive; DRD3 antagonist: -7.9; IL-1B inflam inh: -5.7; ClpP mod: 4.3%; TDP1 cell CPT: inconclusive; DRD3 agonist: -23.3

How did CCCN(c1ccc(C(C)C)cc1)S(=O)(=O)c1ccc2c(c1)CCN2C(=O)CC do in these assays?
TDP1 cell noCPT: 7.31µM*; ClpP mod: -16.8%; TDP1 cell CPT: inconclusive; DRD3 agonist: -20.7

How did CC(=O)C1CCC2(O)C3CCC4=CC(=O)CCC4(C)C3CCC12C (stereo unspecified) do in these assays?
TDP1 cell noCPT: -23.7%; DRD3 antagonist: -5.0; IL-1B inflam inh: 5.7; ClpP mod: 1.2%; TDP1 cell CPT: -20.7%; DRD3 agonist: -2.3

How did Cc1ccc(N)cc1Cl do in these assays?
TDP1 cell noCPT: 9.4%; DRD3 antagonist: 2.0; IL-1B inflam inh: 21.2; ClpP mod: 1.9%; TDP1 cell CPT: 18.9%; DRD3 agonist: 0.3

How did O=C(Nc1ccccc1)N1CC[C@@]2(CCCNC2)C1 do in these assays?
TDP1 cell noCPT: 4.4%; TDP1 cell CPT: -14.0%

How did COc1ccc(-n2c(/C=C/c3ccc(O)cc3)nc3ccccc3c2=O)cc1 do in these assays?
TDP1 cell noCPT: 20.6µM*; DRD3 antagonist: 36.6; IL-1B inflam inh: -54.3*; ClpP mod: -6.6%; TDP1 cell CPT: 23.1µM*; DRD3 agonist: 10.2

How did COc1ccc(-[n+]2c(-c3ccccc3)cc(-c3ccccc3)cc2-c2ccccc2)cc1 do in these assays?
TDP1 cell noCPT: 0.259µM*; DRD3 antagonist: 96.6; IL-1B inflam inh: -76.3*; ClpP mod: -0.8%; TDP1 cell CPT: 0.411µM*; DRD3 agonist: -1.4

What do the screens show for `CC(=O)Nc1cc(C(=O)N2CCC3(CC2)OCCO3)ccc1S(=O)(=O)c1ccc(Cl)cc1`?
TDP1 cell noCPT: -1.0%; DRD3 antagonist: 13.2; IL-1B inflam inh: 0.3; ClpP mod: -3.2%; TDP1 cell CPT: -1.9%; DRD3 agonist: -0.5

What do the screens show for `Cc1ccccc1CN1Cc2cnnn2-c2ccccc2C1C#N` (stereo unspecified)?
TDP1 cell noCPT: 2.06µM*; DRD3 antagonist: -115.4*; IL-1B inflam inh: -102.4*; ClpP mod: -0.1%; TDP1 cell CPT: 2.59µM*; DRD3 agonist: -66.0

How did CN1CCc2cc3c(cc2C1O)OCO3 (stereo unspecified) do in these assays?
TDP1 cell noCPT: 2.6%; TDP1 cell CPT: 6.8%

What do the screens show for `C(#CCN1CCCC1)CN1CCCC1`?
TDP1 cell noCPT: -3.8%; DRD3 antagonist: -5.7; IL-1B inflam inh: -12.6; TDP1 cell CPT: 17.0%; DRD3 agonist: 0.7

Results for N#CCC(=O)NN1Cc2ccccc2C1=N ?
TDP1 cell noCPT: -4.2%; DRD3 antagonist: 15.6; IL-1B inflam inh: 27.8; ClpP mod: 0.6%; TDP1 cell CPT: -13.0%; DRD3 agonist: 7.2

How did CC(C)[C@H]1C(=O)O[C@H](C(C)C)C(=O)N(C)[C@@H](C(C)C)C(=O)O[C@H](C(C)C)C(=O)N(C)[C@@H](C(C)C)C(=O)O[C@H](C(C)C)C(=O)N1C do in these assays?
TDP1 cell noCPT: 4.11µM*; DRD3 antagonist: -27.4; IL-1B inflam inh: -7.7; ClpP mod: -4.0%; TDP1 cell CPT: 3.26µM*; DRD3 agonist: 3.1

How did C=C1C(C)C2C(Cc3ccccc3)NC(=O)C23OC(=O)/C=C/C(O)CCCC(C)C/C=C/C3C1O (stereo unspecified) do in these assays?
TDP1 cell noCPT: 2.06µM*; DRD3 antagonist: 84.7; IL-1B inflam inh: 22.1; ClpP mod: -15.2%; TDP1 cell CPT: 1.46µM*; DRD3 agonist: 22.3

What do the screens show for `O=S(=O)(c1ccc(Cl)cc1)N1CC1c1ccccc1` (stereo unspecified)?
TDP1 cell noCPT: -22.2%; DRD3 antagonist: -10.5; IL-1B inflam inh: -1.7; ClpP mod: -0.9%; TDP1 cell CPT: -19.6%; DRD3 agonist: 3.7

Results for COC(=O)C1=C(c2cccc(OCc3ccccc3)c2)C[C@@H]2CC[C@H]1N2C(=O)NCCCOC(C)C ?
TDP1 cell noCPT: 18.4µM*; DRD3 antagonist: -23.0; IL-1B inflam inh: inconclusive; ClpP mod: -2.2%; TDP1 cell CPT: 20.6µM*; DRD3 agonist: -11.8

What do the screens show for `C=C1[C@@H](C)[C@H]2[C@H](Cc3ccccc3)NC(=O)[C@]23[C@H](OC(C)=O)/C=C/[C@](C)(O)C(=O)[C@@H](C)C/C=C/[C@H]3[C@@H]1O`?
TDP1 cell noCPT: 0.143µM*; TDP1 cell CPT: 0.181µM*

How did CC(C)C[C@H](NC(=O)[C@H](Cc1ccccc1)NC(=O)CNC(=O)[C@H](C)NC(=O)[C@@H](N)Cc1ccc(O)cc1)C(=O)O do in these assays?
TDP1 cell noCPT: -11.5%[4.12 µM]; TDP1 cell CPT: 2.4%[4.12 µM]

What do the screens show for `Cc1c(C)c2ccc(OCC(=O)N3C[C@H]4C[C@@H](C3)c3cccc(=O)n3C4)cc2oc1=O`?
TDP1 cell noCPT: 5.6%; DRD3 antagonist: -13.3; IL-1B inflam inh: 28.0; ClpP mod: 5.0%; TDP1 cell CPT: 0.4%; DRD3 agonist: 6.0

How did CCN(CC)CCSc1nc2ccccc2c(=O)n1-c1ccc(Cl)cc1 do in these assays?
TDP1 cell noCPT: 20.6µM*; ClpP mod: 1.2%; TDP1 cell CPT: 7.31µM*; DRD3 agonist: -19.3

What do the screens show for `Cc1[nH]c2ccc(OC(F)(F)F)cc2c1CCNCc1cccc([N+](=O)[O-])c1`?
TDP1 cell noCPT: 13µM*; DRD3 antagonist: -63.7*; IL-1B inflam inh: -94.8*; TDP1 cell CPT: inconclusive; DRD3 agonist: -18.6

Results for O=C(Nc1sc2c(c1C(=O)Nc1ccc(Cl)cc1)CCCC2)c1cccs1 ?
TDP1 cell noCPT: 3.66µM*; ClpP mod: -0.5%; TDP1 cell CPT: 5.8µM*; DRD3 agonist: 7.2

How did COc1ccc(OC)c(C(O)C2CCCCN2)c1 (stereo unspecified) do in these assays?
TDP1 cell noCPT: -10.7%; DRD3 antagonist: -61.3*; IL-1B inflam inh: -5.8; ClpP mod: -0.2%; TDP1 cell CPT: 5.8%; DRD3 agonist: -11.9
